# According to ChEMBL document CHEMBL3988442, “University of Dundee, Small-Polar-MMV Screening Library” (2021):
# The campaign covered roughly 66,000 compounds. About 960 (1.5%) showed an effect of 50% or more. What follows is part of a selection rich in strong results, with near analogues and random picks from the rest.
# Test system: Trypanosoma brucei
# Test: Trypanosoma brucei 72 hour study
# Format: functional, organism-based
# Design: scale not given: in the data most compounds retested in dose-response had high values
compound,measurement,setting,value
COCCn1cc(NC(=O)NCC(c2cccc(F)c2)N(C)C)cn1 (stereo unspecified),Percent Effect,"30.3 µM, […]",9.218%
COc1ccc(C)cc1NC(=O)Nc1cnc(N2CCN(C)CC2)nc1,Percent Effect,"30 µM, 30.03 µM",53.87%
CCO[C@H]1CO[C@@]2(CCCN(S(=O)(=O)c3cccnc3)C2)C1.O=C(O)C(F)(F)F,Percent Effect,"30 µM, 30.03 µM",23.98%
CN(Cc1ccco1)C[C@H]1OC[C@@H]2CN(c3ncc(F)cn3)CC[C@@H]21.O=C(O)C(F)(F)F.O=C(O)C(F)(F)F,Percent Effect,"30.3 µM, […]",-14.08%
CCC1(O)CCCN(c2ncnc3c2c(C)nn3C)C1 (stereo unspecified),Percent Effect,"30 µM, 30.03 µM",27.55%
Cc1occc1C(=O)N1CCC[C@]2(C[C@@H](OCc3ccccn3)CO2)C1.O=C(O)C(F)(F)F,Percent Effect,"30.3 µM, […]",-89.01%
CCN(CC)S(=O)(=O)c1ccc(CNC(=O)N2CCCCCC2)cc1,Percent Effect,"30 µM, 30.03 µM",27.66%
Cc1ccc(N2CCc3c(CN(C)Cc4ccco4)cncc3C2)nn1.Cl.Cl,Percent Effect,"30.3 µM, […]",-4.486%
CCN1CCC(NC(=O)CN2CCc3c(ncn3C3CC3)C2)CC1,Percent Effect,10 µM,-42.18%
Cc1cnc(C(=O)N2CCC3(CCN(Cc4ccccn4)C3=O)C2)cn1.O=C(O)C(F)(F)F (stereo unspecified),Percent Effect,"30 µM, 30.03 µM",-17.07%
Cc1ccccc1-n1cc(-c2ccnc(N3CCCC(CN)C3)n2)cn1 (stereo unspecified),Percent Effect,"30.3 µM, […]",46.15%
COC[C@H]1CCCN1c1nccc(-c2cnn(-c3ccccc3C)c2)n1,Percent Effect,"30.3 µM, […]",99.85%
Cc1ccccc1-n1cc(-c2ccnc(N3CCCC(O)C3)n2)cn1 (stereo unspecified),Percent Effect,"30.3 µM, […]",12.09%
Cl.c1cc(CNCc2ccc(-n3cncn3)nc2)cc(OC2CCCC2)c1,Percent Effect,"30.3 µM, […]",-105%
O=C(N1CCOCC1)N1CCN(c2ccnc3ccsc23)CC1,Percent Effect,"30.3 µM, […]",-32.02%
O=C(c1cnccn1)N1CCN(c2ccnc3ccsc23)CC1,Percent Effect,"30.3 µM, […]",-26.37%
Cc1ccc(C(=O)N2CCN(c3ccnc4ccsc34)CC2)o1,Percent Effect,"30.3 µM, […]",99.86%
CN(C)Cc1nn(C)c2c1CN(C(=O)c1cccc(C#N)c1)C2,Percent Effect,"30.3 µM, […]",-11.38%
CC(CO)NC(=O)c1ccc(NCc2ccccc2)cc1 (stereo unspecified),Percent Effect,"30.3 µM, […]",11.13%
CC(CO)NC(=O)c1ccc(NCc2ccc(F)c(F)c2)cc1 (stereo unspecified),Percent Effect,"30.3 µM, […]",74.6%
Cc1cc(C)cc(CNc2ccc(C(=O)NC(C)CO)cc2)c1 (stereo unspecified),Percent Effect,"30.3 µM, […]",34.18%
CCn1cc(N2Cc3nc(N4CCC(O)CC4)ncc3C2=O)cn1,Percent Effect,"30.3 µM, […]",-24.87%
O=C(Nc1cnn(CC(=O)N2CCCO2)c1)c1ccccc1,Percent Effect,"30 µM, 30.03 µM",-24.18%
O=C(Nc1cnn(CC(=O)N2CCCCO2)c1)c1ccccn1,Percent Effect,"30 µM, 30.03 µM",-63.86%
O=C(Nc1cnn(CC(=O)N2CCCCO2)c1)c1ccsc1,Percent Effect,"30 µM, 30.03 µM",102%
Cc1ccc(C(=O)N(C)Cc2cc(Br)cs2)cn1,Percent Effect,"30 µM, 30.03 µM",-13.9%
Clc1ccc2cccnc2c1CN1CCCC(Cn2cncn2)C1 (stereo unspecified),Percent Effect,"30 µM, 30.03 µM",98.3%
Clc1ccc(CN2CCCC(Cn3cncn3)C2)c2ncccc12 (stereo unspecified),Percent Effect,"30 µM, 30.03 µM",-24.17%
c1ccc(-c2nc(CN3CCCC(Cn4cncn4)C3)cs2)cc1 (stereo unspecified),Percent Effect,"30.3 µM, […]",51.63%
Clc1ccc2cccnc2c1CN1CCCC1Cn1cncn1 (stereo unspecified),Percent Effect,"30 µM, 30.03 µM",3.447%
c1ncn(CC2CCCN(Cc3csc(-c4ccsc4)n3)C2)n1 (stereo unspecified),Percent Effect,"30.3 µM, […]",-1.362%
c1cnc(-c2nc(CN3CCCC(Cn4cncn4)C3)cs2)nc1 (stereo unspecified),Percent Effect,"30 µM, 30.03 µM",8.258%
CO[C@@H]1CCN(C(=O)Cc2ccc(F)cc2)[C@@H]1Cc1cccnc1.O=C(O)C(F)(F)F,Percent Effect,"30.3 µM, […]",-10.6%
COCCN1CC[C@H]2CN(Cc3ccc(C)s3)C[C@@H]2C1=O.O=C(O)C(F)(F)F,Percent Effect,"30.3 µM, […]",-7.411%
CO[C@H]1CN(Cc2nc3ccccc3n2C)CC[C@@]12CCCO2,Percent Effect,"30.3 µM, […]",5.707%
CO[C@H]1CN(Cc2ccccc2F)C[C@@]12CCCO2,Percent Effect,"30.3 µM, […]",-11.54%
CO[C@H]1CN(Cc2nc3ccccc3n2C)C[C@@]12CCCO2,Percent Effect,"30.3 µM, […]",99.68%
O=C(O)C(F)(F)F.O=C(O)C(F)(F)F.O=C(c1ccnnc1)N1CCN(Cc2ccncc2)c2ncccc2C1,Percent Effect,"30.3 µM, […]",-2.542%
Cc1nc(Nc2nccs2)cc(C2CCCN2)n1.Cl (stereo unspecified),Percent Effect,"30.3 µM, […]",99.83%
Cc1nc(Nc2nnc(C)s2)cc(C2CCCN2)n1.Cl (stereo unspecified),Percent Effect,"30.3 µM, […]",-18.52%
Cc1nc(Nc2ncc(C)s2)cc(C2CCCN2S(C)(=O)=O)n1 (stereo unspecified),Percent Effect,"30.3 µM, […]",-10.42%
Cc1nc(Nc2nccs2)cc(C2CCCN2C2CCOCC2)n1 (stereo unspecified),Percent Effect,"30.3 µM, […]",18.07%
Cc1nc(Nc2nncs2)cc(C2CCCN2)n1.Cl (stereo unspecified),Percent Effect,"30.3 µM, […]",-19.68%
Cc1nc(Nc2ncc(C)s2)cc(C2CCCN2)n1.Cl (stereo unspecified),Percent Effect,"30.3 µM, […]",99.89%
COc1ccc(NC(=O)CCNc2ncccn2)cn1,Percent Effect,"30 µM, 30.03 µM",-26.87%
CCn1cc(CN2C[C@@H]3CCCN3C[C@@H]2CCSC)cn1.O=C(O)CC(O)(CC(=O)O)C(=O)O,Percent Effect,"30.3 µM, […]",8.457%
O=C(NCC1CCOCC1)[C@@H]1C[C@@H]2[C@@H](CCN2Cc2nccs2)O1.O=C(O)C(F)(F)F,Percent Effect,"30.3 µM, […]",-69.82%
Cc1cc(C[C@@H]2COC[C@H]2NCc2ccc(C(F)(F)F)cc2)on1.O=C(O)CC(O)(CC(=O)O)C(=O)O,Percent Effect,"30.3 µM, […]",8.396%
O=C(Cc1ccccn1)N1C[C@H](OCc2cccnc2)[C@H]2COC[C@H]21.O=C(O)C(F)(F)F.O=C(O)C(F)(F)F,Percent Effect,"30.3 µM, […]",-31.71%
O=C(C1CC1)N1Cc2[nH]nc(COCc3cccnc3)c2C1.O=C(O)C(F)(F)F.O=C(O)C(F)(F)F,Percent Effect,"30.3 µM, […]",-50.32%
COCCN(C)C[C@@H]1CN(c2cc(C)nc3ccccc23)C[C@@H]1CO,Percent Effect,"30 µM, 30.03 µM",99.51%
COCCN(C)C[C@@H]1CN(c2nc(C)cc(C)n2)C[C@@H]1CO,Percent Effect,"30 µM, 30.03 µM",-45.82%
COCCN(C)C[C@@H]1CN(Cc2ccnc3ccccc23)C[C@@H]1CO,Percent Effect,"30 µM, 30.03 µM",-38.21%
COCCNc1cc(-c2cccc(C(=O)O)c2C)c2cc[nH]c2n1,Percent Effect,"30 µM, 30.03 µM",-15.23%
COCC(=O)N1CC[C@H]2O[C@@H](C)C[C@H]2C1,Percent Effect,"30.3 µM, […]",-22.84%
COCC(=O)N1CC[C@H]2C[C@H](C)O[C@@H]2C1,Percent Effect,"30 µM, 30.03 µM",19.11%
COCC(=O)N1CC[C@@H]2O[C@@H](C)C[C@H]2C1,Percent Effect,"30.3 µM, […]",51.97%
O=C(O)C(F)(F)F.c1cnc(NCc2nnn3c2CN(Cc2cccs2)CCC3)nc1,Percent Effect,"30 µM, 30.03 µM",-17.42%
Cc1occc1C(=O)N1CCC2(CCN(C(=O)c3cccnc3)C2)CC1.O=C(O)C(F)(F)F,Percent Effect,"30.3 µM, […]",-37.63%
CC(C)C[C@H](N)COc1cccc(F)c1Oc1ccc(Cl)cc1,Percent Effect,"30.3 µM, […]",100.5%
CC(C)C[C@H](N)COc1cccc(F)c1Oc1ccccc1,Percent Effect,"30.3 µM, […]",100.2%
Cc1ccc(Oc2c(F)cccc2OC[C@@H](N)CC(C)C)cc1,Percent Effect,"30.3 µM, […]",99.61%
CC(C)COc1ccccc1C(N)CC(C)C (stereo unspecified),Percent Effect,"30 µM, 30.03 µM",-18.48%
CNCc1cc(F)ccc1Oc1ccc(Cl)cc1,Percent Effect,"30.3 µM, […]",-18.58%
NCc1ccc(Oc2cccc(Cl)c2Cl)cc1,Percent Effect,"30 µM, 30.03 µM",-54.14%
COc1ccccc1C(N)CC(C)C (stereo unspecified),Percent Effect,"30 µM, 30.03 µM",-12.31%
CCCOc1ccccc1C(N)CC(C)C (stereo unspecified),Percent Effect,"30 µM, 30.03 µM",-40.73%
CC(C)C[C@H](N)COc1cccc(F)c1Oc1cccc(Cl)c1,Percent Effect,"30.3 µM, […]",99.87%
CC(CNS(N)(=O)=O)Oc1cccc(Cl)c1 (stereo unspecified),Percent Effect,"30 µM, 30.03 µM",-29.05%
CCOc1ccccc1C(N)CC(C)C (stereo unspecified),Percent Effect,"30 µM, 30.03 µM",-21.09%
CC(CNS(C)(=O)=O)Oc1cccc(Cl)c1 (stereo unspecified),Percent Effect,"30 µM, 30.03 µM",-19.79%
Cc1ccc(NC2CCN(C(=O)CCc3ccncc3)CC2)nn1,Percent Effect,"30.3 µM, […]",5.448%
same,Percent Effect,"10 mM, 10 mM as filed; unlikely as a test dose",-59.85%
CC(CNCc1ccc2c(c1)n(C)c(=O)n2C)Oc1ccccn1.Cl (stereo unspecified),Percent Effect,"30 µM, 30.03 µM",-26.55%
CCn1nc(C)c2ccn(CC(=O)NC3CC3)c(=O)c21,Percent Effect,"30 µM, 30.03 µM",-19.49%
c1ccc(-c2nc(CNCCn3cccn3)cs2)nc1,Percent Effect,"30.3 µM, […]",-32.04%
CCn1ncc(CN2CCCC(n3c(=O)oc4ccccc43)C2)c1C.Cl (stereo unspecified),Percent Effect,"30.3 µM, […]",17.06%
CCc1ccc(C(=O)Nc2ccc3c(c2)N(C)CCN(C)C3)o1,Percent Effect,"30 µM, 30.03 µM",-2.445%
CCN1CCOCC2(CCCN(C(=O)c3ccccc3F)C2)C1.O=C(O)C(F)(F)F (stereo unspecified),Percent Effect,"30.3 µM, […]",-73.72%
CO[C@H]1CC[C@H]2[C@H]1OCCN2Cc1ccc(F)c(F)c1.O=C(O)C(F)(F)F,Percent Effect,"30.3 µM, […]",-36.53%
CCN1CC2(CC1=O)CN(Cc1cnn(C)c1)CCN(C(=O)N(C)C)C2.O=C(O)C(F)(F)F (stereo unspecified),Percent Effect,"30 µM, 30.03 µM",-27.29%
CC(=O)NCC1CCN(C(=O)c2c(C)[nH]c3ccc(Cl)cc23)CC1,Percent Effect,"30.3 µM, […]",4.898%
C[C@@H](CO)Nc1nccc(-c2cnc3sc(Cl)cn3c2=O)n1,Percent Effect,"30.3 µM, […]",8.201%
CCc1nc(C)c(C(=O)NCC2COc3cc(OC)ccc3C2)o1 (stereo unspecified),Percent Effect,"30 µM, 30.03 µM",22.43%
O=C1CCCCN1CCc1nc(-c2cccnn2)no1,Percent Effect,"30 µM, 30.03 µM",-7.651%
CC(C)CNC(=O)[C@H]1C[C@@H]2CN(C(=O)NCCc3ccccc3)C[C@H]1O2,Percent Effect,"30 µM, 30.03 µM",5.175%
O=S1(=O)CCC(S(=O)(=O)c2cccc(S(=O)(=O)N3CCOCC3)c2)C1 (stereo unspecified),Percent Effect,"30 µM, 30.03 µM",-4.748%
Fc1cccc(CN2CCC[C@H](Cn3nnc(-c4ccccn4)n3)C2)c1,Percent Effect,"30.3 µM, […]",-22.29%
Fc1ccccc1CN1CCC[C@@H](Cn2nnc(-c3cccs3)n2)C1,Percent Effect,"30.3 µM, […]",-5.522%
Fc1ccccc1CN1CCC[C@H](Cn2nnc(-c3cccs3)n2)C1,Percent Effect,"30.3 µM, […]",82.08%
COc1cccc(CN2CCCC3(CCN(C(=O)N4CCCC4)C3)C2)c1.O=C(O)C(F)(F)F (stereo unspecified),Percent Effect,"30.3 µM, […]",-29.29%
COCCC1(C(=O)O)CCCN(C(=O)c2cc(Cl)ccc2F)C1 (stereo unspecified),Percent Effect,"30.3 µM, […]",-11.98%
CCC(C)Sc1nncn1-c1ccc(OC)nc1 (stereo unspecified),Percent Effect,"30 µM, 30.03 µM",74.74%
COc1ccc(-n2cnnc2SCC(=O)N(C)C(C)C)cn1,Percent Effect,"30 µM, 30.03 µM",19.1%
COc1ccc(-n2cnnc2SCC(=O)NC(C)C)cn1,Percent Effect,"30 µM, 30.03 µM",21.81%
CCOC(=O)[C@]12CCCN(Cc3cccs3)C[C@H]1CN(C(C)=O)C2.O=C(O)C(F)(F)F,Percent Effect,"30.3 µM, […]",-10.51%
